This is an account of results in the supplement of paper PMC4709259.

Counter-ions that a name gives are not always drawn. ± gives the standard deviation.

This assay deals with Jurkat. In words: cell count relative to DMSO control (fraction of control); higher = more cells (less growth inhibition). As to conditions: 48 h.
For the compound `CCCCCCCCc1ccc(CCC(N)(CO)CO)cc1` [Fingolimod] (concentration: 25 µM), the cell count turned out to be 0.953 ± 0.12.

Take `CC(=O)Nc1c(I)c(NC(C)=O)c(I)c(C(=O)O)c1I` [Diatrizoate Meglumine] (concentration: 25 µM): the cell count turned out to be 0.846 ± 0.085.

`CCN1CCN(C(=O)N[C@@H](C(=O)N[C@@H]2C(=O)N3[C@@H]2SC(C)(C)[C@@H]3C(=O)O)c2ccccc2)C(=O)C1=O` [Piperacillin] (concentration: 25 µM) yielded a cell count of 0.91 ± 0.068.

For `Nc1nc2ccc(OC(F)(F)F)cc2s1` [Riluzole·HCl] (concentration: 2.5 µM), the cell count was 0.573 ± 0.029.

`Cc1ccccc1C(OCCN(C)C)c1ccccc1` (stereo not given) [Orphenadrine Citrate] (concentration: 25 µM) showed a cell count of 0.742 ± 0.13.

Regarding `O=C1CN(/N=C/c2ccc([N+](=O)[O-])o2)C(=O)N1` [Nitrofurantoin] (concentration: 2.5 µM), the cell count stood at 0.66 ± 0.029.

For `CCN(CC)CCCC(C)Nc1ccnc2cc(Cl)ccc12` (stereo not given) [Chloroquine Diphosphate] (concentration: 25 µM), the cell count was 1.03 ± 0.099.

Take `CC(CCc1ccc(O)cc1)NCCc1ccc(O)c(O)c1` (stereo not given) [Dobutamine·HCl] (concentration: 25 µM): the cell count came out at 0.464 ± 0.13.

Regarding `CCCCS(=O)(=O)N[C@@H](Cc1ccc(OCCCCC2CCNCC2)cc1)C(=O)O` [Tirofiban·HCl] (concentration: 25 µM), the cell count came out at 1.01 ± 0.08.

In the case of `CCOc1cc(CC(=O)N[C@@H](CC(C)C)c2ccccc2N2CCCCC2)ccc1C(=O)O` [Repaglinide] (concentration: 25 µM), the cell count came to 0.728 ± 0.063.
